Assay results: PubChem BioAssay (NCATS)
Results filed as inconclusive are left out. A call without a number means that no potency is given here. Active and inactive are the calls of the source. Calls follow the shape of the dose curve; as a rule, active = well fitted inhibition curve with a large enough effect; inconclusive = small, poorly fitted or top-dose-only effect; inactive = flat fitted curve, though single readings scatter.
Potency is read from the fitted curve at half-maximal effect.

Assay: P-glycoprotein substrates identified in KB-8-5-11 adenocarcinoma cell line, qHTS therapeutic library screen (AID 1346987); also: nearly all actives have a fitted effect of over 65% in size
Conditions: KB-8-5-11 (P-gp overexpressing) viability, CellTiter-Glo, 72 h; series mostly up to 44.5 µM
Method in brief: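 Compounds are pinned in dose-response onto KB-8-5-11 cells (500 cells/well, colchicine-free medium) and left 72 h at 37 degree C. CellTiter-Glo luminescence then yields AC50 values.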
For CC(C)(Cc1nc(-c2ccc(O)cn2)no1)C(=O)NC1=C(C(=O)O)CCCC1, the Potency was “inactive”. In the case of C=C1CCC[C@]2(C)CC/C(=C(/CO)C(=O)OC)C[C@@H]12, the Potency was “inactive”. In the case of CC1(C(=O)Nc2ccc(F)nc2)CCCN1c1nc(Nc2cc(C3CC3)[nH]n2)c2cccn2n1 (stereo not given), the Potency was 2.31 µM (active). In the case of Nc1nc(OCc2cc(Br)cs2)c2[nH]cnc2n1, the Potency was “inactive”. With C/C(=C\CCC(C)C1=CCC2(C)OC3=C(CC12)C(=O)C(O)CC3)CO (stereo not given) the Potency was “inactive”. In the case of CN(C)N(C)C(=O)[C@@]1(Cc2ccccc2)CCCN(C(=O)[C@@H](Cc2c[nH]c3ccccc23)NC(=O)C(C)(C)N)C1, the Potency was “inactive”. For c1cc(-c2cnn3cc(-c4ccc(N5CCNCC5)cc4)cnc23)c2cccnc2c1, the Potency was 5.17 µM (active). In the case of Cc1cc2occ(CN(C)CCN(C)Cc3cn(-c4cccc(C(F)(F)F)c4)c4ccccc34)c(=O)c2cc1C, the Potency was 18.4 µM (active). In the case of CN(C)CCn1cc(-c2ccc(F)cc2)c(-n2cccc2)n1, the Potency was “inactive”. In the case of C/C(=C/C=C\C=C\Cc1cnco1)[C@@H](O)C(C)(C)C(N)=O, the Potency was “inactive”.
